HSP90 inh = HSP90 inhibitors, primary screen, cell lysate, luminescence; AID 1789, 2009; Rabbit reticulocyte lysate, luciferase refolding luminescence, 3 h; 0.91% of 290,000 active; inhibition, % at 5.6 µM; Heat shock protein HSP 90 (rabbit reticulocyte lysate; luciferase refolding);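 active means inhibition above the screen-wide mean plus 3 SD, computed separately per campaign, cut at about 16% in these data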;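 further: 0% = DMSO wells and 100% = 60 µM geldanamycin wells; inhibitors lower the luminescence because luciferase stays unfolded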
EBV LMP1 NFkB = EBV LMP1-driven NF-kappaB luciferase reporter inhibitors, primary screen, cell-based, luminescence, single point. LMP1-induced NF-kappaB luciferase reporter cells. inhibition, % at 12.5 µM. 0.69% of 350,000 active. AID 504558, 2011; in the data active means inhibition above about 41%;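 further: 0% = neutral control wells and 100% = reference inhibitor control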
HSF1 inh = HSF1 inhibitors in luciferase reporter cells, primary screen, cell-based, NIH3T3, luminescence | NIH3T3-HGL HSE-luciferase, MG132-induced, luminescence 8 h; hits give low values | activity change, negative = inhibition, % at 7.5 µM (by protocol) | 0.77% of 300,000 active | AID 2098, 2009;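 active means more than half of replicate wells show activity change below -50%, luminescence cut by over half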;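 further: luciferase reports HSF-1 transcriptional activity via heat shock element; 0% = median of DMSO wells and -100% = zero luminescence signal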
TWEAK-Fn14 inh = inhibitors of TWEAK-Fn14 signaling, primary screen, luciferase reporter cells, uHTS. TWEAK-stimulated Fn14 reporter cells, luciferase luminescence, 8 h. inhibition, % at 10 µM. 2% of 360,000 active. AID 1159606, 2016; in the data active means inhibition above about 50%
HSF1 activator = HSF-1 activators, primary screen, NIH3T3-HGL cells, MG132 stress, luminescence, single point; NIH3T3-HGL HSF-1 luciferase reporter, 8 h; 100% = twice DMSO control signal; activation, % at 9 µM; 1.7% of 300,000 active; AID 504408, 2011;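 active means mean replicate activation of at least 50% with a set share of replicates each reaching 50%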;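 further: 0% = median of the neutral control wells and 100% = twice that signal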
TROY NFkB inh = inhibitors of TROY-driven NF-kB signaling, primary screen, Q293 LMP1-TROYcd cells, NF-kB luciferase, uHTS; 0.98% of 360,000 active; AID 1347056, 2019; Q293 LMP1-TROYcd NF-kB luciferase reporter, 4 h; inhibition, % at 10 µM;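 active means compounds whose plate-normalised and pattern-corrected inhibition of the luciferase reporter signal at the single screening dose is 50% or more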
Starred values were filed as active, the others as inactive; . = no result shown. A selection: hits, their analogues and other compounds. The true share with any hit is near 4.7%.

SMILES | HSP90 inh | EBV LMP1 NFkB | HSF1 inh | TWEAK-Fn14 inh | HSF1 activator | TROY NFkB inh
Cc1ccc(CSc2nccc(-c3c(C)nc4ccccn34)n2)cc1 | -3 | . | -8 | 57* | 2 | 41
Cc1ccc(NNC(=O)c2ccno2)c(C)c1 | 2 | -16 | 19 | -12 | 68* | 27
COc1ccc(-c2cc(C(F)(F)F)nc(S(=O)(=O)CCCC(=O)Nc3cccnc3Cl)n2)cc1OC | 1 | -7 | . | 94* | . | 37
COc1ccc(CN2CCC2(C)C(=O)Nc2cccc(NS(C)(=O)=O)c2)c2ccccc12 (stereo not given) | . | . | . | 16 | . | 11
Oc1ccc(/C=N/N=C/c2ccc(O)c(O)c2)cc1O | 0 | -9 | -5 | -84 | -7 | -122
CCOC(=O)Cc1ccc(Nc2nc(NC)nc3ccsc23)cc1 | . | . | . | -9 | . | 1
Cc1c(C(=O)Nc2cccc(Cl)c2)oc2ccc(S(=O)(=O)N3CCC4(CC3)OCCO4)cc12 | -2 | -2 | -2 | 62* | 5 | 22
Cc1nnc(N2CCC(C(=O)N3CCCCC3)CC2)c2nn(-c3ccc(Cl)cc3)c(C)c12 | -4 | 0 | 2 | -15 | 17 | 3
O=C(Nc1ccc2c(c1)OCO2)c1cc(C2CCCCN2C(=O)CCc2ccccc2)on1 (stereo not given) | . | . | . | 9 | . | -13
CN(CC1CCCO1)S(=O)(=O)c1ccc(C(=O)Nc2ccc3c(c2)OCO3)cc1 (stereo not given) | 2 | 4 | 0 | -13 | 6 | 4
O=[N+]([O-])c1ccc(COc2cccc3cccnc23)cc1 | 2 | -33 | 24 | -49 | 59* | -52
COc1ccc(CNC(=O)C2CCN(S(=O)(=O)N3CCC(C)CC3)CC2)c(OC)c1 | . | -5 | . | -6 | . | 9
CCOc1ccc(CC(=O)N/N=C/c2cccnc2)cc1 | 0 | -6 | . | 19 | . | -22
COC(=O)[C@H](CCSC)NC(=O)c1cccnc1SC | -1 | 10 | -5 | 10 | -1 | 0
N#Cc1ccccc1COC(=O)c1cc(=O)c2ccccc2o1 | 0 | -1 | 24 | -9 | 63* | -13
COc1cc2c(=O)n(CC3CCCO3)c(=O)n(CC(=O)Nc3cccc(Cl)c3)c2cc1OC (stereo not given) | -2 | 85* | 5 | -9 | 29 | 5
CCCCNC(=O)C1(C)CCCCN1CC(=O)c1ccc(OC)cc1 (stereo not given) | . | . | . | -9 | . | -5
CC(C)(C)c1ccc(OCC(=O)NN2Cc3ccccc3C2=N)cc1 | 1 | 7 | 38 | 18 | 92* | 12
Cc1noc(C(=O)Nc2ccc(F)cc2F)c1Cl | 0 | -5 | -8 | -7 | 7 | -29
O=C(O)/C=C/C(=O)c1ccc2c(c1)CCc1ccccc1-2 | . | 4 | 146 | 22 | 175* | -27
C=CCNC(=S)N/N=C/c1cccc([N+](=O)[O-])c1 | 1 | 1 | 1 | -2 | -4 | -19
Cc1ccc(C=Nc2ccccc2C(N)=O)s1 | 1 | 10 | 32 | 12 | 63* | -25
O=C(Nc1cccc2nsnc12)c1ccc(-c2ccc(Br)cc2)o1 | 4 | -8 | 12 | 9 | 25 | 4
Nc1ccccc1-c1nc2ccccc2s1 | -6 | -42 | -71* | -14 | -79 | -53
CNc1cncc(-c2cccc(C(=O)NCCN(C)C)c2)n1 | . | . | . | 18 | . | 8
SMILES | HSP90 inh | EBV LMP1 NFkB | HSF1 inh | TWEAK-Fn14 inh | HSF1 activator | TROY NFkB inh
O=C(CCCN1C(=O)C(=Cc2ccc3c(c2)OCO3)SC1=S)Nc1ccc(C(=O)O)c(O)c1 | . | . | . | -49 | . | 8
N/C(=N\OC(=O)c1cccs1)c1ccc(Cl)cc1 | -5 | . | 16 | -26 | 60* | -41
CCc1nc2ccc(C(=O)N(C)C(C)C)cn2c1N(CC)Cc1cccc(Br)c1 | . | . | . | -5 | . | -2
COc1cccc(-c2cnc(C(O)c3ccc(C)c(F)c3)[nH]2)c1 (stereo not given) | . | . | . | 16 | . | -13
O=C(Nc1ccccc1)C1=C(Nc2ccccc2)CSC1 | . | -8 | . | -7 | . | -1
C=CCNc1nc(-c2sc(NC(=O)C(C)(C)C)nc2C)c(-n2cc(-c3ccccc3)nn2)s1 | . | . | . | 58* | . | 16
Cc1cc(C)cc(NC(=O)Cn2c(SCc3cc(C)ccc3C)nc3ccncc32)c1 | 16* | . | . | . | . | .
COc1ccccc1OCC(=O)Nc1ccc(S(=O)(=O)N2CCN(C)CC2)cc1 | 4 | -2 | -1 | 4 | 5 | -14
O=C(CN1CCC(Cc2ccccc2)CC1)Nc1ccc2c(c1)OCCO2 | 0 | . | -4 | . | 9 | .
O=C1C2CCCN2c2ccc(S(=O)(=O)N3CCOCC3)cc2N1Cc1cccc(C(F)(F)F)c1 (stereo not given) | -1 | . | -85* | . | -88 | .
C=C1C(C(=O)N2CCN(C)CC2)C1C(=O)N1CCN(C)CC1 (stereo not given) | -2 | 8 | -5 | 3 | 4 | 10
CCc1nc(SCC(=O)N2CCN(c3ccccc3)CC2)c2c(=O)n(C)c(=O)n(C)c2n1 | -2 | . | . | . | . | .
COc1ccc(S(=O)(=O)Nc2cc(SCC(=O)O)c(O)c3ccccc23)cc1 | 7 | -9 | 6 | 93* | 14 | 51*
O=C1/C(=C/c2cccnc2)SC(=S)N1Cc1ccco1 | . | 43* | . | 11 | . | -2
O=C(Nc1ccccc1)C(Cc1ccccc1)c1ccccc1 (stereo not given) | . | -5 | . | 10 | . | 7
N#CC1=C(N)Oc2c(O)cc3ccccc3c2C1c1ccsc1 (stereo not given) | -3 | 3 | 42 | 18 | 71* | 17
CC(=O)c1c(N2CCN(c3ccccc3)CC2)nc(=S)n(-c2ccccc2)c1C | -1 | 3 | 0 | -1 | 4 | 10
COc1ccc(-c2nc(-c3ccccc3OC)no2)cc1OC | -1 | -5 | . | -13 | . | -63
COc1cccc(C(=O)Nc2cc3c(cc2Cl)OCCCO3)c1 | 1 | -31 | 18 | -16 | 54* | -86
Brc1ccc2oc(-c3ccn[nH]3)cc2c1 | 2 | . | 30 | 5 | 57* | -46
O=C(/C=C\c1ccco1)Nc1ccc(N2CCN(C(=O)c3ccccc3)CC2)cc1 | -3 | 5 | 38 | -3 | 66* | -6
O=c1cc(-c2ccccc2)oc2cc(O)ccc12 | . | -8 | . | 3 | . | -50
O=C(CCN1C(=O)c2ccccc2S1(=O)=O)Nc1ccc2c(c1)OCCO2 | -1 | 4 | 3 | 13 | -2 | -39
